# ± gives the standard deviation.
# Tested on: MILI (PIWIL2) piRISC loaded with L1MC piRNA (26 nt)
# Experiment: pre-steady-state target cleavage rate (min^-1); guide: L1MC piRNA 5'p-UAACUAAAUACUAUGCAAGCUGUAGG; MIWI and MILI are mouse PIWI proteins and EfPiwi is from a freshwater sponge; tags in brackets are library labels; higher = faster piRNA-guided slicing of the target
# Conditions: auxiliary factor: 500 nM mouse GTSF1
# How it was run: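 At 33 °C in HEPES–potassium acetate buffer, a transcribed, DNA-blocked target RNA library […] was exposed for 0–8 or 0–960 min to 1 nM active affinity-purified piRISC carrying a single synthetic guide, with or without 500 nM GTSF1 partner protein. Uncleaved targets were sequenced and normalised to depth and to weakly complementary targets. With three trials pooled and k3 capped at 0.0001 min^-1, a burst-and-steady-state fit produced the pre-steady-state cleavage rate.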
# 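Also: 1 nM active piRISC with 0.1 nM target library at 33 °C single turnover.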
row,Sequence,pre-steady-state target cleavage rate
1,UCCUGGAUGUCGAAGCAUAAUAUUUAGUUA,0.0097 ± 0.0039
2,UCCUGGAACAGCUUGCAUUGUAUUUACUUA,0.163 ± 0.028
3,UCCUGGUACAGCUUGCAUAGAUUUUAGAAA,0.00722 ± 0.0042
4,UCCUGGAUGUCGAUGACAUAGUAUUUAGUUA,0.015 ± 0.0059
5,UCCUGGAUGUCCUUGCAUUGUAUUUACUUA,0.0534 ± 0.012
6,UCCUGGAUCACCUUGCAUAGUAUUUACUUA,0.0587 ± 0.017
7,UCCUCCUACAGCUUGCAUACUAUAUAGUUA,0.0619 ± 0.015
8,UCCUGGAACACCUUGCAUAGAAUUUAGUUA,0.0907 ± 0.036
9,UCCUGGUAGAGCUUGCAUAGUAUUUACUUA,0.0436 ± 0.012
10,UCCUGGUACAGCAUGCAUAGUAUUUUCAAA,0.0847 ± 0.026
11,UCCUGGAUGUGCUUGCAUAGUAUAUAGUAA,0.0253 ± 0.0079
12,UCCUGCUUGUGCUUGCAUAGUAUUUACAAA,0.0112 ± 0.0055
13,UCCUGGUACUCCUUGCAUAGUAUUUACAAA,0.0123 ± 0.006
14,UCCUGGAUGAGCUUGCAUAGUAUUUUCUUA,0.0122 ± 0.0069
15,UCCUGCUACAGCAUGCAUAGUAUUUAGAUA,0.179 ± 0.033
16,UCCUGGAUGUCCUUGCUUAGUAUUUAGAUA,0.0358 ± 0.0092
17,UCCUGGUACAGCUUGCAUAGUAUUUUCAUA,0.0352 ± 0.014

row,Sequence,pre-steady-state target cleavage rate
1,UCCUGGAUGAGCUUGCAUAGUAUUUUGAAA,0.0223 ± 0.0096
2,UCCUGGAUGUGCUUGGAUUGUAUUUAGUUA,0.00469 ± 0.0044
3,UCCUGCUACAGCUUGCAUAGUUUAUAGUUA,0.0528 ± 0.017
4,UCCUGGAUGAGCUUGCAUAGUAUUUAGGUA,0.166 ± 0.04
5,UCCUGGUACAGCUAGCAUAGAAUUUAGUUA,0.313 ± 0.084
6,UCCUGGAUGUCCAUGCAAAGUAUUUAGUUA,0.0101 ± 0.0043
7,UCCUGGAUGUCCAUGCAUAGUAUUAAGUUA,0.0665 ± 0.018
8,UCCUGGAUGUGCUUGCAUAGUAUUUAGAAA,0.0532 ± 0.013
9,UCCUGGAUGUCGAACCAUAGUAUUUAGCUUA,< 0.0001
10,UCCUGGAUCACCUUGCAUAGUAUUUAGAAA,0.22 ± 0.051
11,UCCUGGAUGUCGAAGCAUAGUAUUUAGUUC [g2:g16:cont:t1C],0.0284 ± 0.0076
12,UCCUGGAUCAGCUUGCAUAGUUUUUUCAAA,0.00833 ± 0.0048
13,UCCUGGUACAGCUUGCUAUGUAUUUAGUAA,0.00603 ± 0.0046
14,UCCUGGAUCAGCUUGCAUAGUAUUAUCUAA,0.0859 ± 0.021
15,UCCUGGAUGAGCAUGCAUAGUAUUUACAAA,0.0679 ± 0.018
16,UCCUGGAUGUGGUUGCAUAGUAUUUACUUA,0.00985 ± 0.0096
17,UCCUGGAUGUCCAUGCAUAGUAUUUACUUA,0.0292 ± 0.0095

# Same assay, conditions: auxiliary factor: none (no GTSF1)
row,Sequence,pre-steady-state target cleavage rate
1,UCCUGGAUGUCGAACGUAUGUUUUAGUUA,< 0.0001
2,UCCUGGAUGUCGAUCCAUAGAAUUUAGUUA,< 0.0001
3,UCCUGGAUGUCGAACCAAGUAUUUAGUUA,< 0.0001
4,UCCUGGAUGUCGAACGUAUGAUAUUAGUUA,< 0.0001
5,UCCUGGAUGUCGAACGAUAGUUUUAAGUUA,< 0.0001
6,UCCUGGAUGUCGAACGUAUGUAUUUCAGUUA,< 0.0001

# — the supplement of paper PMC10338343
